Consider 42 compounds from the supplement of paper PMC10498489.

Screen size: about 2,300 compounds; about 330 (14%) showed activity. The list is a sample of the results. Unmarked numbers belong to inactive results.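 The calls were made as follows: active = median modified Z-score above 1.96; inactive = 1.96 or below.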

For this assay, the system named is HepG2 Srxn1-GFP reporter cells (+30 nM CDDO-Me). The assay is described as follows: Srxn1-GFP intensity median modified Z-score relative to plate median; higher = stronger NRF2 / oxidative stress reporter activation, active = hit call of the paper. Conditions: 10 µM; exposure time: 24h. In outline:
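The modified Z-score of GFP intensity was computed per plate, and the median over replicates is reported. HepG2 Srxn1-GFP BAC reporter cells in three replicate plates were treated for 24 h with compound at 10 μM plus an NRF2 activator at 30 nM (≤0.1% DMSO). Per-cell cytoplasmic GFP came from confocal images, excluding those with under 100 cells, and scaling used 1.4826 × median absolute deviation.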
For the compound `CN[C@@H]1[C@@H](O[C@H]2O[C@H](CO)[C@@H](N)[C@H](O)[C@H]2O)O[C@H]2C[C@@H](N)[C@H](O[C@H]3[C@H](O)[C@@H](O)[C@H](N)C[C@@H]3N)O[C@@H]2[C@@H]1O` [euspeclibcmpd2180], the “Srxn1-GFP intensity median modified Z-score” value is -0.708.
`CCCCOC(=O)c1ccc(O)cc1` [euspeclibcmpd905]: the “Srxn1-GFP intensity median modified Z-score” value was 0.67.
The result for `COc1ccc(-c2ccc3cc(C(=O)O)ccc3c2)cc1C12CC3CC(CC(C3)C1)C2` [euspeclibcmpd491] reads 3.08 (active); that for `CCc1cn(C2OCC(O)C2CO)c(=O)[nH]c1=O` (stereo not drawn) [euspeclibcmpd543], -0.196.
In the case of `COc1cc(/C=C/C(=O)N2CC=CCC2=O)cc(OC)c1OC` [euspeclibcmpd1434], the “Srxn1-GFP intensity median modified Z-score” value was 1.01.
`COc1ccc(C=CC(=O)c2cc(O)ccc2O)cc1` [euspeclibcmpd1400]: the “Srxn1-GFP intensity median modified Z-score” value was -0.058.
The result for `OC[C@H]1O[C@H](O[C@H]2[C@H](O)[C@@H](O)[C@H](O)O[C@@H]2CO)[C@H](O)[C@@H](O)[C@@H]1O` [euspeclibcmpd2088] reads -0.629.
As for `C=CC1=C(C(=O)O)N2C(=O)C(NC(=O)C(=NO)c3csc(=N)[nH]3)C2SC1` (configuration not stated) [euspeclibcmpd718], the figure is -0.455.
As for `COc1ccc(-c2c(O)c3c(OC)c4c(cc3oc2=O)OC(C)(C)C=C4)cc1` [euspeclibcmpd1515], the figure is 0.81; as for `O=C(O)CCC(=O)Nc1ccc(S(=O)(=O)N=c2[nH]ccs2)cc1` [euspeclibcmpd428], 0.358.
For `CC1C(=O)O[C@H]2CC34[C@H]5CC(C(C)(C)C)C36C(=O)C(O)O[C@H]6OC4(C(=O)O5)[C@@]12O` (stereo partly drawn) [euspeclibcmpd2300], the “Srxn1-GFP intensity median modified Z-score” value is -0.422.
For `Oc1c(C2=CC[C@@H](c3ccc(Cl)cc3)CC2)c(O)c2ccccc2c1O` [euspeclibcmpd664], the “Srxn1-GFP intensity median modified Z-score” value was 37.9 (active).
The result for `C[C@@H]1CCC2[C@](C)(CO)[C@@H](O)CC[C@]2(C)[C@@]12CC[C@@](CO)(CCO)O2` (some centres not stated) [euspeclibcmpd1570] reads -0.216; that for `CN(Cc1cnc2[nH]c(=N)[nH]c(=N)c2n1)c1ccc(C(=O)NC(CCC(=O)O)C(=O)O)cc1` (stereo not drawn) [euspeclibcmpd190], 8.95 (active); that for `O=C(O)c1cc2cc(Cl)ccc2[nH]1` [euspeclibcmpd2020], 1.97 (active).
As for `CC(=O)Oc1c(C)cccc1C(=O)O` [euspeclibcmpd1264], the figure is -0.393; as for `CCOC(=O)C(CCc1ccccc1)NC(C)C(=O)N1C(C(=O)O)CC2CCCCC21` (stereo not drawn) [euspeclibcmpd732], 9.5 (active).
Regarding `C=C(C)[C@@H]1CC[C@]2(C)CC[C@]3(C)[C@@H](CCC4[C@@]5(C)CC[C@H](OC(C)=O)C(C)(C)C5CC[C@]43C)C12` (some centres not stated) [euspeclibcmpd1452], the “Srxn1-GFP intensity median modified Z-score” value is -0.35.
The result for `CC(c1ncncc1F)[C@](O)(Cn1cncn1)c1ccc(F)cc1F` (some centres not stated) [euspeclibcmpd477] reads -0.000648.
In the case of `CCCCOc1ccc(C(=O)CCN2CCCCC2)cc1` [euspeclibcmpd107], the “Srxn1-GFP intensity median modified Z-score” value was 3.53 (active).
As for `C[C@]12CCC3c4ccc(O)cc4CCC3C1CCC2=O` (stereo partly drawn) [euspeclibcmpd118], the “Srxn1-GFP intensity median modified Z-score” value was -0.384.
As to `CC(C)(C)OC(=O)N1[C@H](CNCC(=O)NCC2CC2)COC1(C)C`, the “Srxn1-GFP intensity median modified Z-score” value is 0.298.
As for `CC(CCc1ccc(O)cc1)NCC(O)c1ccc(O)cc1` (configuration not stated) [euspeclibcmpd467], the figure is 0.894.
The result for `COc1c2ccoc2nc2c(OC)c(OCC(O)C(C)(C)O)ccc12` (configuration not stated) [euspeclibcmpd1658] reads 26 (active); that for `c1ccc(C2CN3CCSC3=N2)cc1` (configuration not stated) [euspeclibcmpd2122], 1.03; that for `N#Cc1ccc(C(c2ccc(C#N)cc2)n2cncn2)cc1` [euspeclibcmpd693], -0.19.
As for `CS(C)(=O)=O` [euspeclibcmpd1496], the figure is 20.2 (active).
With `COC(=O)[C@@]1(C)CCC[C@]2(C)c3ccc(O)c(C(C)C)c3CCC12` (some centres not stated) [euspeclibcmpd1676], the “Srxn1-GFP intensity median modified Z-score” value is 1.46.
As for `COc1[nH]cnc(=NS(=O)(=O)c2ccc(N)cc2)c1OC` [euspeclibcmpd917], the figure is -0.467.
Regarding `C=CCn1c(C(C)Oc2ccc(OCC)cc2)nnc1N1CCC(C(=O)OC)CC1` (configuration not stated), the “Srxn1-GFP intensity median modified Z-score” value is 1.58.
As for `O=C(CCBr)N1CCN(C(=O)CCBr)CC1` [euspeclibcmpd576], the figure is 2.59 (active); as for `[O-][n+]1cccc(CO)c1` [euspeclibcmpd1263], -0.263.
As for `COc1cc([C@H]2Oc3cc(C4Oc5cc(O)cc(O)c5C(=O)C4O)ccc3O[C@@H]2CO)ccc1O` (some centres not stated) [euspeclibcmpd2298], the figure is -0.00238.
Take `CC(C=Cc1c(C)c(O)c2ccccc2c1O)=CCC[C@H](C)CCC[C@H](C)CCCC(C)C` [euspeclibcmpd621]: the “Srxn1-GFP intensity median modified Z-score” value is -0.697.
As for `COc1ccc(-c2oc3cc(OC)c(OC)c(OC)c3c(=O)c2OC)cc1` [euspeclibcmpd1578], the figure is 0.25; as for `CC(NCCc1ccc(O)cc1)C(O)c1ccc(O)cc1` (configuration not stated) [euspeclibcmpd402], 0.107.
Consider `CONC(=O)c1cc(-c2ccccc2)nc2ccccc12`, for which the “Srxn1-GFP intensity median modified Z-score” value was 1.04.
As for `CS(=O)(=O)c1ccc(-c2coc(O)c2-c2ccccc2)cc1` [euspeclibcmpd2038], the “Srxn1-GFP intensity median modified Z-score” value was -0.358.
As for `NCCCC(N)CC(=O)NCC1NC(=O)C(CO)NC(=O)C(N)CNC(=O)C(C2CCN=C(N)N2)NC(=O)C(C=NC(N)=O)NC1=O` (configuration not stated) [euspeclibcmpd1312], the figure is 0; as for `COC(=O)c1c(C)cc(O)cc1O` [euspeclibcmpd2120], -0.435; as for `COC(=O)N=c1[nH]c2ccc([S+]([O-])c3ccccc3)cc2[nH]1` (configuration not stated) [euspeclibcmpd738], -0.824.
In the case of `CC1(C)O[C@@H]2CC3C4CC(F)=C5CC(=O)C=CC5(C)C4C(O)CC3(C)[C@]2(C(=O)CO)O1` (some centres not stated) [euspeclibcmpd414], the “Srxn1-GFP intensity median modified Z-score” value was 0.0846.
